m-calpain inh = inhibitors of pig calpain II, primary screen, biochemical, fluorogenic peptide substrate, 1536-well. hit rate 0.37% among 220,000. purified calpain II, 30 min. inhibition, % at 16 µM;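 active = inhibition above about 50%, limit read from the data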
14-3-3 Bad PPI = inhibitors of 14-3-3 zeta/Bad binding, primary screen, biochemical, TR-FRET, bovine 14-3-3 zeta. 14-3-3 protein zeta/delta (Bos taurus), P63103. TR-FRET 14-3-3zeta/Dy647-pBad peptide displacement, 1 h. inhibition, % at 21.7 µM. hit rate 0.71% among 220,000. AID 781, 2007;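 active = inhibition above about 70%, limit read from the data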
Target sequence (P63103 whole entry, looked up): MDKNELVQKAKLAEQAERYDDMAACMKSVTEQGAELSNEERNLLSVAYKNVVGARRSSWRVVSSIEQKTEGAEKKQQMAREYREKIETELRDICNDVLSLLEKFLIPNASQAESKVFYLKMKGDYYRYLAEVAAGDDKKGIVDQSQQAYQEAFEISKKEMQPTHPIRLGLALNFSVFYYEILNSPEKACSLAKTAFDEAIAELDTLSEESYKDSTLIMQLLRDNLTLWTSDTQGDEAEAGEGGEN
Mcl1 Bid PPI = Mcl-1/Bid binding inhibitors, primary screen, biochemical, TR-FRET, 1536-well; Induced myeloid leukemia cell differentiation protein Mcl-1 (Homo sapiens), Q07820; TR-FRET Mcl-1/Bid-Dy647 peptide binding; inhibition, % at 21.7 µM; hit rate 0.97% among 220,000; AID 1021, 2008;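 active = compounds that cut the binding signal by more than half at the single screening dose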;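 note: His-tagged Mcl-1 with europium anti-His antibody binding Bid BH3 peptide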
Target sequence (Q07820 whole entry, looked up): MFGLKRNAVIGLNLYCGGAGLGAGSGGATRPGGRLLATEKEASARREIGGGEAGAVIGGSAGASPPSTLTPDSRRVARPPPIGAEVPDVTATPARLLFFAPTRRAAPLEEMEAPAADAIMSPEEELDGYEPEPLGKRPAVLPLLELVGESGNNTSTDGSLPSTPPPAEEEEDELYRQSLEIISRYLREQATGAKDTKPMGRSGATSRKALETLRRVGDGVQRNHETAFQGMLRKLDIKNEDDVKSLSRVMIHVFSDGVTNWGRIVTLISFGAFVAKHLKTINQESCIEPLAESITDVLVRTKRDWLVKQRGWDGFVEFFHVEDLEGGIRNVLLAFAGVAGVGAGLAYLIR
Mcl1 Noxa PPI = Mcl-1/Noxa binding inhibitors, primary screen, biochemical, TR-FRET, 1536-well | Induced myeloid leukemia cell differentiation protein Mcl-1 (Homo sapiens), Q07820 | hit rate 1.5% among 220,000 | AID 1022, 2008 | inhibition, % at 21.7 µM | TR-FRET Mcl-1/Noxa peptide binding, 2 h;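 active = compounds that cut the protein-peptide binding signal by more than 50% relative to plate controls in a single-dose test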;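 note: His-tagged Mcl-1 with rhodamine Noxa BH3 peptide and terbium anti-His antibody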
p47phox inh = p47phox/p22phox peptide binding inhibitors, primary screen, biochemical, uHTS, NADPH oxidase regulatory subunit | fluorescence polarization, 2 h | hit rate 0.53% among 220,000 | Neutrophil cytosol factor 1 (Homo sapiens), P14598 | inhibition, % at 24.7 µM;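 active = inhibition above about 30%, limit read from the data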
Mcl-1 Bim block = inhibitors of Bim peptide binding to Mcl-1, primary screen, biochemical, bead-based flow cytometry, multiplex; Bim peptide-Mcl-1 binding; inhibition, % at 10 µM; hit rate 0.1% among 190,000; in the data active = inhibition above about 40%
Large screens that a line does not name were inactive; [ ] = dose if it differs, or a comment. Rows were chosen to be rich in hits. Some 3.4% of all compounds tested hit in one or more screens of this group.

CCN(CC)c1ccc(/C=N/Nc2ccccc2)c(O)c1	Mcl1 Noxa PPI 57
O=C(Nc1cc(C(F)(F)F)ccc1N1CCOCC1)c1ccc2ccccc2n1	Mcl1 Noxa PPI 68
O=C1Nc2ccc(F)cc2C12Nc1ccccc1-c1nnc(SCc3ccccc3Cl)nc1O2 (stereo unspecified)	p47phox inh 39
Cc1ccc(-c2nnc(N3CCCCC3)c3ccccc23)cc1S(=O)(=O)N1CCN(C)CC1	none
O=C(Cn1cc2c(n1)CCCCC2)Nc1c(F)c(F)cc(F)c1F	none
COC(=O)c1cc(C(=O)OCC(=O)Nc2ccccc2OC(F)F)cc([N+](=O)[O-])c1	none
CCCCCN(C(=O)NC(=O)Nc1ccccc1C)S(=O)(=O)c1ccccc1	none
CCOc1cc(S(=O)(=O)Nc2ccc(CC)cc2)ccc1Cl	none
Cc1noc(C)c1C(=O)NC1CCCc2ccccc21 (stereo unspecified)	none
Cc1[nH]c2ccccc2c1/C=N/Nc1ccc([N+](=O)[O-])cc1S(=O)(=O)Nc1ccc(Cl)cc1	Mcl1 Noxa PPI 51.1
O=C(CCCN1C(=O)/C(=C/c2cccc(Br)c2)SC1=S)Nc1cccnc1	none (no result: p47phox inh)
O=C(NC1CCCC1)c1ccc2nc[nH]c2c1	none
Cc1sc2nc3c4ccccc4c(NCc4ccco4)nn3c(=O)c2c1C	Mcl1 Noxa PPI 67
Cc1ccc(-c2cn(-c3ccccc3)c(SCC(N)=O)n2)cc1C	Mcl1 Bid PPI 87
CCC1(C)CC2(CCCN(CCC(=O)c3ccccc3)C2)CCO1 (stereo unspecified)	none
Cc1ccc(Cl)cc1Nc1nc(-c2sc(NC(=O)c3ccccc3)nc2C)cs1	14-3-3 Bad PPI 82.7[fluorescence artefact?], Mcl1 Bid PPI 100.3, Mcl1 Noxa PPI 106.0
Cc1ccc(S(=O)(=O)N2CCC(NC(=O)c3ccccc3)CC2)cc1	none
Cc1cc(C)c(C)c(S(=O)(=O)N2CCN(CC(=O)NC(=O)NCc3ccccc3)CC2)c1C	Mcl-1 Bim block 61
CCOc1ccc2c(c1)C(c1cccs1)=NNC(c1cccnc1)=N2	p47phox inh 44
CSc1ncccc1C(=O)OCC(=O)c1cccs1	none
COc1ccc(N2CCN(c3cnc4ccccc4n3)CC2)cc1	Mcl1 Noxa PPI 59
COc1cccc(C(c2sc3nc(C)nn3c2O)N2CCc3ccccc3C2)c1 (stereo unspecified)	Mcl1 Noxa PPI 52
Cc1ccc(NC(=O)c2c(-c3ccccc3)noc2C)nc1	none
Cc1cc(C(=O)OCC(=O)c2ccc3c(c2)NC(=O)CO3)c2ccccc2n1	Mcl1 Bid PPI 63
CCOc1ccc(-c2ccc(/C=C3/C(=N)N4C(C)=CSC4=NC3=O)o2)c([N+](=O)[O-])c1	Mcl1 Bid PPI 68.2, Mcl1 Noxa PPI 66.0
CC1(C(=O)NCC2CCCO2)Oc2cccnc2NC1=O (stereo unspecified)	none
CN(C)c1ccc(N/C(N)=N/c2nc(C(F)(F)F)cc(C(F)(F)F)n2)cc1	Mcl1 Noxa PPI 61
COc1cccc(OC2OC3COC(C)(C)OC3C(O)C2NC(C)=O)c1 (stereo unspecified)	none
Cc1cccc2cc(-c3nc4c(C)cccn4c3NCc3ccco3)c(=O)[nH]c12	none
Cc1cccc(N2CCN(S(=O)(=O)c3ccc4c(c3)n(C)c(=O)c(=O)n4C)CC2C)c1 (stereo unspecified)	Mcl1 Bid PPI 56
O=[n+]1cc(-c2ccc(Cl)cc2)n([O-])c2c1CCCCC2	none
Cc1ccc(C(=O)O)cc1-c1ccc(C=C2C(=O)c3ccccc3C2=O)o1	Mcl1 Noxa PPI 57
COc1ccccc1N1C(=O)C=C(Sc2nc(C)cc(C)n2)C1=O	Mcl1 Noxa PPI 54.4 (no result: Mcl-1 Bim block)
Cc1ccc(-c2ccc(/C=C3/NC(=O)NC3=O)o2)cc1[N+](=O)[O-]	14-3-3 Bad PPI 90[fluorescence artefact?], Mcl1 Bid PPI 73, Mcl1 Noxa PPI 77
O=C1c2ccccc2C(=O)N1CCCC(=O)N1CCCc2ccccc21	m-calpain inh 57
CS(=O)(=O)N(CC(=O)NCc1ccncc1)c1ccc(F)c(Cl)c1	none
CCNC(=S)N(CCc1c(C)[nH]c2ccccc12)Cc1cc(OC)c(OC)c(OC)c1	none
CCCS(=O)(=O)N1CCN(CC2CC3C=CC2C3)CC1 (stereo unspecified)	14-3-3 Bad PPI 72
CCCC1(CCC)NC(=O)N(CC(=O)c2cc(C)n(-c3ccc4c(c3)OCO4)c2C)C1=O	Mcl1 Bid PPI 51.4
Cc1ccc(-n2cnnn2)c2cccnc12	Mcl1 Bid PPI 57.2
COc1ccccc1C(CC(=O)Nc1ccc(C)c(C)c1)c1ccc(OC(C)C)cc1 (stereo unspecified)	Mcl1 Noxa PPI 55.2
COc1ccccc1Nc1nc(-c2sc(NC(=O)c3ccccc3)nc2C)cs1	none
C=C(C)C(=O)Nc1cccc(C2=NOC3(C2)C[C@H](C(N)=O)N(C(=O)c2ccccc2C(=O)c2ccccc2)C3)c1 (stereo partly specified)	Mcl1 Noxa PPI 71 (no result: Mcl-1 Bim block)
COc1ccccc1C(=O)Nc1ccc(N2CCCCC2)cc1	none
C#CCn1c(=O)cc(C)c2ccccc21	none
CC1=C(C(=O)Nc2ccc(Cl)cc2)C(c2ccncc2)C(C#N)=C(SCC(N)=O)N1 (stereo unspecified)	none
Cc1nc(Nc2ccccc2)sc1C(=O)c1ccccc1	m-calpain inh 50.9 (no result: Mcl-1 Bim block)
CCOc1ccccc1Nc1nc(-c2sc(NC(=O)c3ccccc3)nc2C)cs1	none
O=C(O)c1cccnc1SCC(=O)N1CCCc2ccccc21	none (no result: Mcl-1 Bim block)
O=C(COc1ccccc1)N/N=C/c1cc2c(cc1[N+](=O)[O-])OCO2	none
c1ccc2c(c1)CC1(CCCC1)N=C2N1CCOCC1	none (no result: Mcl-1 Bim block)
O=C(CCS(=O)(=O)c1cccs1)Nc1ccc(C(=O)NC2CCCC2)cc1	none
O=C(Nc1nccs1)c1ccc(NC(=O)C2CC=CCC2C(=O)O)cc1 (stereo unspecified)	none
COc1ccc(/C=N/n2c(=O)[nH]c3c([nH]c4ccc(Cl)cc43)c2=O)cc1CN1CCCCC1	none (no result: Mcl-1 Bim block)

Screening data from PubChem BioAssay.
